From PubChem BioAssay AID652042 (Broad Institute, 2013)
About 350 (32%) of roughly 1,100 compounds were called active. Only a sample is shown. Results with a measured potency or affinity are listed apart. A number with no mark means an inactive call. The rule behind the calls is not given here.

assay: CEM21 lymphoblast cell cytotoxicity, dose response, cytotoxicity control for viral fusion inhibitor project, CellTiter-Glo luminescence, cherry-picked (AID 652042); details: CEM21 cells viability, CellTiter-Glo ATP luminescence, 24 h; series mostly up to 35 µM; activity change, negative = cytotoxicity: at the top concentration

Compound	activity change, negative = cytotoxicity
O=c1c2ccccc2nnn1CSc1nnc(COc2ccc(Cl)cc2)n1Cc1ccco1	5.32% [at 8 µM]
CC(NC(=O)c1ccccc1NC(=O)CN1CCc2ccccc2C1)c1ccccc1 (configuration not stated)	-3.62%
O=C(O)C[C@@H]1C=C[C@@H](NC(=O)Nc2ccccc2)[C@H](CO)O1	-0.862%
C[C@@H]1CN([C@@H](C)CO)C(=O)c2cccc(NS(=O)(=O)c3cccs3)c2O[C@@H]1CN(C)Cc1ccc(C(F)(F)F)cc1	-11.3%
O=C(O)C[C@@H]1C=C[C@H](NC(=O)Nc2ccccc2)[C@H](CO)O1	2.19%
C[C@H]1Cn2cnc(C(=O)N3CCN(c4ccccc4)CC3)c2C(=O)N1	-11.6%
O=C(Nc1nc(COc2ccccc2)cs1)C12CC3CC(CC(C3)C1)C2	-22.3%
COc1ccccc1NC(=O)N[C@@H]1CC[C@H](CC(=O)N[C@H](C)c2ccccc2)O[C@@H]1CO	-2.4%
C=C1CCN([C@@H](Cc2ccccc2)C(=O)Nc2ccc(OC)cc2)S(=O)(=O)c2ccccc21	-1.34%
CN1CCN(c2ccccc2NC(=O)C(Cc2ccccc2)n2cccc2)CC1 (configuration not stated)	-19.5%
CC(=O)c1ccc(S(=O)(=O)N2CCN(c3nc4c(C)c(C)ccc4cc3C#N)CC2)cc1	-12.4%
OCC[C@@H]1C[C@@H](O)[C@H](O)[C@]2(OCc3ccccc32)O1	-4.61%
COc1ccc(NC(=O)Nc2ccc3c(c2)C(=O)N([C@H](C)CO)C[C@H](C)[C@H](CN(C)Cc2ccncc2)OCCCC[C@H](C)O3)cc1	-6.02%
COc1ccccc1S(=O)(=O)Nc1ccc2c(c1)C(=O)N(C)C[C@@H](OC)[C@@H](C)CN[C@@H](C)CO2	0.329%
Cc1ccc2c(c1)[C@H]1[C@H](CO2)[C@H](c2ccccc2)[C@]2(C)C(=O)N(CC3CCCO3)CC(=O)N12 (some centres not stated)	-0.675%
CCOC(=O)C(C)Oc1cccc2c(=O)n(CC(=O)NCCc3ccc(OC)c(OC)c3)ccc12 (configuration not stated)	1.62%
COc1ccc(Cl)cc1NC(=O)CN(C)C(=O)CCCc1c[nH]c2ccccc12	-10.5%
CC(C)CN(C(=O)C(c1ccccc1)c1ccccc1)c1c(N)n(CC(C)C)c(=O)[nH]c1=O	1.59%
O=C(Nc1ccc(Cl)cc1)C1CCCN(C2=NS(=O)(=O)c3ccccc32)C1 (configuration not stated)	5.19% [at 16 µM]
CCS(=O)(=O)Nc1ccc2c(c1)C(=O)N(C)C[C@H](OC)[C@@H](C)CN(C(=O)C1CCC1)[C@H](C)CO2	2.63%
CCc1ccc(-c2cn3nc(C)c(C)nc3n2)cc1	-19.4%
COC(=O)[C@@]1(C)[C@H]2C(=O)N(Cc3ccccc3)C(=O)[C@H]2[C@H]2CN=C(SCC3CC3)N21	-4.08%
C[C@@H]1CN([C@@H](C)CO)S(=O)(=O)c2ccc(-c3cccc(F)c3)cc2O[C@@H]1CN(C)S(=O)(=O)c1ccc(F)cc1	-23.9%
COc1ccc(NC(=O)Nc2ccc3c(c2)C(=O)N([C@H](C)CO)C[C@H](C)[C@H](CN(C)S(=O)(=O)c2ccc(OC)cc2)O3)cc1	-8.2%
COc1ccc(S(=O)(=O)Nc2ccc3c(c2)CC(=O)N([C@@H](C)CO)C[C@H](C)[C@H](CN(C)S(=O)(=O)c2ccc(F)cc2)O3)cc1	-3.18%
COc1ccc(C(=O)C(C)N(C(=O)c2ccc(Cl)cc2Cl)N2C(=O)C3C4C=CC(C4)C3C2=O)cc1 (configuration not stated)	-14%

Compound	activity change, negative = cytotoxicity
COc1ccc(Cn2nnnc2C(c2cc3cc(C)cc(C)c3[nH]c2=O)N2CCOCC2)cc1 (configuration not stated)	1.27%
O=C(N(c1ccccn1)c1ccccn1)C12CC3CC(CC(Cl)(C3)C1)C2	-0.057%
COC(=O)[C@@]1(Cc2ccc(F)cc2)[C@H]2c3cc(C(=O)N(C)C)n(CCO)c3C[C@H]2CN1C(=O)c1ccccc1	4.85%
COC(=O)C1CCN(C(=O)COC(=O)c2cc(S(=O)(=O)N3CCOCC3)ccc2C)CC1	2.66%
O=C(COC(=O)c1cc(S(=O)(=O)N2CCOCC2)ccc1O)NCc1ccc2c(c1)OCO2	7.4%
O=C(CCCOc1ccc(Cl)cc1Cl)Nc1cc(S(=O)(=O)N2CCOCC2)ccc1N1CCOCC1	-10.9%
Cc1cc(Cl)ccc1OCCCC(=O)Nc1cc(S(=O)(=O)N2CCOCC2)ccc1N1CCOCC1	-2.78%
CC(C)(C)C1CCc2onc(C(=O)NCc3ccc(F)cc3)c2C1 (configuration not stated)	-14.6%
Cn1c(=O)[nH]c2cc3ccccc3cc21	-6.26%
N#Cc1ccc(CN2CCN(C(=O)CNC(=O)Cc3cccc4ccccc34)CC2)cc1	-15.3%
CCCCNC(=O)C[C@H]1C[C@@]2(C(=O)OC)C(=C[C@H](C(C)(C)C)O[C@@H]2C)N(Cc2ccc3c(c2)OCO3)C1=O	-9.67%
C=C(C)CN(CC)c1nc(N)c2c(N)nc3c(c2c1C#N)CC(=O)N3C12CC3CC(CC(C3)C1)C2	-28.7%
CN(C[C@H](Cc1ccccc1)N(C[C@H](Cc1ccccc1)N(CC1(c2ccccc2)CC1)N=O)N=O)N=O	-8.9%
COc1ccc2ncn(-c3ccccc3)c2c1	-2.1%
COC(=O)[C@@]1(C)[C@H]2C(=O)N(Cc3ccccc3)C(=O)[C@H]2[C@H]2CN=C(SCc3ccccc3)N21	-3.46%
CCOc1ccc2c(c1)-c1c(ssc1=S)C(C)(C)N2C(=O)c1ccco1	-29.3%
CCn1c(COc2ccc(Cl)cc2)nnc1SCc1nc2ccccc2[nH]1	-21.6%
COCCCN(C(=S)NC(=O)C12CC3CC(CC(C3)C1)C2)c1c(N)n(Cc2ccccc2)c(=O)[nH]c1=O	6.22%
COCCN(C(=O)COC(=O)C12CC3CC(CC(Cl)(C3)C1)C2)c1c(N)n(Cc2ccccc2)c(=O)[nH]c1=O	5.3% [at 16 µM]
CCOc1ccccc1C(=O)NCC(=O)NNC(=O)CN(C)S(=O)(=O)c1ccc(Cl)cc1	-8.4%
Cc1cc(C)nc(/N=C(\N)Nc2ccc(CC(=O)OC(C)C)cc2)n1	-16.5%
CCCC[C@H](CN(N=O)[C@@H](Cc1ccccc1)CN(C)N=O)N(CCc1ccccc1)N=O	-7.7%
CN(C(=O)c1cccc(NC(=O)Cc2cccc(NC(=O)C3CCCN(C(=O)C4CCC4)C3)c2)c1)C1CCC1 (configuration not stated)	-1.65%
O=C1c2cccnc2C(Nc2ccc(S(=O)(=O)N3CCCCCC3)cc2)N1Cc1ccccc1 (configuration not stated)	-1.75%
C[C@H]1CN([C@@H](C)CO)C(=O)c2ccccc2-c2ccccc2CO[C@@H]1CN(C)C(=O)CCC(F)(F)F	1%
C[C@H]1CN([C@@H](C)CO)C(=O)c2ccccc2-c2ccccc2CO[C@H]1CN(C)S(=O)(=O)c1cccc(C#N)c1	-13.5%
